The text below walks through data of PubChem BioAssay AID624351 (Southern Research Specialized Biocontainment Screening …, 2012).

Broadly, the IC50 is the concentration needed to halve the response being measured. The inhibition is the drop in the measured response relative to a control, in per cent.

Among all 2,400 compounds or so, about 1,400 (58%) were called active. So high a share suggests a set chosen from earlier hits. The list shows a part of the results. A number with no mark means an inactive call.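 How the source made its calls: active means inhibition of 30% or more at any tested dose; inconclusive means primary hits over the limit that were never retested; inactive means the rest.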

The assay in a line: ADP Hunter readout inhibition without MgcRacGAP – biochemical, coupled enzyme counter-screen, artefact control for MgcRacGAP inhibitor project, dose response (AID 624351).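 Further: signal is the ADP detection kit reading of free GDP without any GAP enzyme.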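 On inhibition: 0% = median positive control wells and 100% = median negative control wells.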 To be noted: fluorescence, no MgcRacGAP; series mostly up to 80 µM; inhibition: at the top concentration. (Counterscreens check selectivity or assay interference.)
`C=CCn1c(SCC(=O)Nc2ccc(N(C)C)cc2)nnc1-c1cccc(C)c1`: the IC50 was 58.8 µM (active).

Consider `CCN(CC)CCNc1ccc(C)c2sc3ccc(O)cc3c(=O)c12`, for which the IC50 is 33.2 µM (active).

On to `COc1ccc(/C=N/N=C2/NC(=O)C(CC(=O)O)S2)cc1OCc1ccc(Cl)cc1Cl` (stereo not drawn), for which the “inhibition” value is 6.87%.

With `Cc1cc(O)ccc1N/C=C1\CCCC1=O`, the IC50 was 21 µM (active).

With `O=C(O)c1ccc(-c2ccc(/C=c3/sc4nc5ccccc5n4c3=O)o2)cc1Cl`, the “inhibition” value was 7.6%.

Regarding `CCOc1cc(/C=N/Nc2nc(=O)[nH]nc2C)ccc1O`, the IC50 is 43.9 µM (active).

In the case of `Nc1ccc2c(c1)Cc1cc(N)c(Cl)cc1-2`, the IC50 is 8.61 µM (active).

For the molecule `C#CCOCCOCCOCCNc1nc(N2CCN(C(=O)[C@H](CCCCN)n3cc([C@@H](N)C(C)CC)nn3)CC2)nc(N2CCN(C(=O)[C@H](Cc3cc4ccccc4[nH]3)n3cc([C@@H](N)C(C)CC)nn3)CC2)n1` (stereo partly drawn), the “inhibition” value was 2.45%.

For `N#CC(C#N)=C1C=CC=CN1/C(=C\c1ccco1)C(=O)c1ccc(Br)cc1`, the “inhibition” value is -0.12%.

As to `Oc1ccc(/C=N/N=C/c2ccc(O)cc2)cc1`, the IC50 is 84 µM (active).

For the molecule `COc1cc(-c2nc3ccccn3c2NCC2CCCO2)ccc1O` (stereo not drawn), the “inhibition” value was 24.2%.

As for `CC(=O)N1CCN(c2ccc(NCc3cccc(C)c3)cc2)CC1`, the IC50 was 7.75 µM (active).

In the case of `Fc1ccccc1Nc1n[nH]c(=S)s1`, the IC50 was 47.7 µM (active).

`CCN(CC)c1ccc(NC(=O)Nc2ccccc2)cc1`: the IC50 is 53.3 µM (active).

`O=C(COc1ccccc1[N+](=O)[O-])N/N=C/c1ccc(O)cc1`: the IC50 is 70.9 µM (active).

On to `Cc1ccnc(Nc2nc(-c3ccc(O)c(O)c3)cs2)c1`, for which the IC50 is 61 µM (active).

Consider `Cc1cnc(C(=O)Oc2ccc(-c3ccccc3)cc2)cn1`, for which the “inhibition” value is 19.4%.

Regarding `Cc1ccc(C(C2=C(O)CC(C)(C)CC2=O)C2C(=O)CC(C)(C)CC2=O)s1` (stereo not drawn), the “inhibition” value is 1.03%.

`C=CCOc1ccc(C=NNc2ccc(S(=O)(=O)Nc3ccccc3C(=O)O)cc2[N+](=O)[O-])cc1OC`: the “inhibition” value is 4.51%.

`COc1cc(/C=N/N=C2/SCC(=O)N2c2ccc(O)cc2)ccc1O`: the IC50 is 48.1 µM (active).

As for `COc1cccc(CN2CCN(C(=O)c3ccco3)CC2)c1OC`, the “inhibition” value is 14.7%.

Turning to `Cc1cccn2c(CNC3CCCc4ccccc43)c(C(=O)N3CCCCC3)nc12` (stereo not drawn), the “inhibition” value was -1.5%.

For `N=C(N)c1ccc(/C=C/c2ccc(C(=N)N)cc2O)cc1`, the “inhibition” value was 11.6%.

In the case of `O=C1C=C(Nc2ccc(O)cc2)CC(c2ccco2)C1` (stereo not drawn), the IC50 was 17.8 µM (active).

Take `CCOc1cc(/C=C(\C#N)C(=O)NCc2cccnc2)ccc1O`: the IC50 was 45.3 µM (active).

In the case of `O=C(Cn1c(C(=O)NCC2CCCO2)cc2sccc21)c1ccccc1` (stereo not drawn), the IC50 was 81.6 µM (active).

Turning to `COc1cc(/C=C/c2sc3ccccc3[n+]2CCCS(=O)(=O)[O-])ccc1O`, the IC50 is 22.2 µM (active).

As to `NC(CSS(=O)(=O)O)=NCCC12CC3CC(CC(O)(C3)C1)C2`, the “inhibition” value is 3.73%.

In the case of `COc1ccc(CCNCCN2CCOCC2)cc1`, the “inhibition” value was 22.7%.

As to `COC(=O)CC1SC(=O)NC1=Nc1ccc(O)cc1` (stereo not drawn), the IC50 was 60.2 µM (active).

On to `OC(CON=C1c2ccccc2-c2ccccc21)CN1CCNCC1` (stereo not drawn), for which the “inhibition” value is 25.3%.

As to `COc1cc(/C=N/NC(=O)CN(Cc2ccco2)S(=O)(=O)c2ccccc2)ccc1O`, the IC50 was 49.9 µM (active).

In the case of `CCC(=O)NC1=C(Cl)C(=O)C(NC(=O)CC)=C(Cl)C1=O`, the “inhibition” value was 4.18%.

In the case of `O=C(O)c1c2c(nc3ccccc13)/C(=C/c1ccc(O)cc1)CCC2`, the IC50 is 60.2 µM (active).

In the case of `O=C(c1cccc(Cl)c1)N1CCN(C2CCCCC2)CC1`, the “inhibition” value was 15.2%.

On to `Cc1cc(/C=C2\SC(=S)NC2=O)c(C)[nH]1`, for which the “inhibition” value is 10.3%.

In the case of `CCCc1c(C)[nH]c2ccc(C(=O)O)cc2c1=S`, the “inhibition” value was 4.17%.

On to `CCOc1ccc(N(CCCCO)C(=S)NC(=O)c2ccc(C)c(Br)c2)cc1`, for which the “inhibition” value is 27.4%.

On to `COc1cc(CNCCNC(=O)c2nonc2N)ccc1OCc1ccc(Cl)cc1`, for which the “inhibition” value was 3.53%.

Turning to `CN=c1scc(-c2ccc(F)cc2)n1/N=C/c1ccc(O)c(O)c1`, the IC50 was 38.6 µM (active).

Consider `Cc1cc(=O)[nH]c(N/N=C/c2ccc(O)c(O)c2)n1`, for which the half-maximal inhibitory concentration (IC50) was 20.9 µM (active).

On to `C/C=C/c1ccc(OCCCCN(C)Cc2ccccc2)c(OC)c1`, for which the “inhibition” value was -10.9%.

Consider `O=[N+]([O-])c1ccc(C2CC(c3ccccc3)=Nc3ccccc3S2)cc1` (stereo not drawn), for which the “inhibition” value is 2.52%.

In the case of `COc1cc(/C=N/NC(=O)c2ccoc2C)ccc1O`, the IC50 was 32.2 µM (active).

For `Cc1cc(-c2ccccc2)nc(N/N=C/c2ccc(N(C)C)cc2)n1`, the IC50 is 80 µM (active).

On to `c1ccc(OCCCN2CCCC2)cc1`, for which the “inhibition” value is 19.4%.

As to `Oc1ccc(Br)cc1C=Nc1ccc2c3c(cccc13)CC2`, the IC50 was 79.9 µM (active).

Regarding `COc1ccc(-c2cnnc(N/N=C/c3ccc(O)c(O)c3)n2)cc1`, the IC50 was 73.9 µM (active).

Consider `COc1cccc(CN2CCN(Cc3cc(OC)c(OC)cc3[N+](=O)[O-])CC2)c1`, for which the “inhibition” value was 28.8%.

With `CCOc1cc(/C=N/NC(=O)CCn2nc(C)cc2C)ccc1O`, the IC50 was 58.5 µM (active).

With `COC1=C/C(=C/c2c(N)n3cc(C)sc3nc2=O)C=CC1=O`, the IC50 is 82 µM (active).

For `CC(C(=O)N1CCCc2ccccc21)N1CCN(c2ccccn2)CC1` (stereo not drawn), the “inhibition” value was 21.2%.

As for `CCN(CC)c1ccc(N=Cc2ccccc2[N+](=O)[O-])cc1`, the IC50 is 27.2 µM (active).
